In PubChem BioAssay (NCI):
Compounds without any hit were thinned out: in the full panel of roughly 79,000, 15% have a hit. Rule as the data show it: active = growth inhibition above about 70%; inactive = the rest.

How the values were obtained:
[1] = NCI Yeast Anticancer Drug Screen. Data for the rad50 strain (AID 155);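 also: 0% = growth of vehicle-only cultures of the same strain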; settings: S. cerevisiae rad50 strain growth inhibition; at 50.0 µM; stronger effect = higher value
Procedure, shortened: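 Inhibition values express reduced yeast growth in compound-treated cultures relative to vehicle-treated controls.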

[2] = NCI Yeast Anticancer Drug Screen. Data for the mec2-1 strain (AID 157); settings: S. cerevisiae mec2-1 strain, at 50.0 µM, stronger effect = higher value
Procedure, shortened: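 Growth inhibition is read against vehicle-treated controls after compound exposure of the mec2-1 yeast strain, which is defective in DNA damage repair or cell cycle control.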

[3] = NCI Yeast Anticancer Drug Screen. Data for the mlh1 rad18 strain (AID 175); settings: S. cerevisiae mlh1 rad18 strain growth inhibition; at 50.0 µM; stronger effect = higher value
Procedure, shortened: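 Cells of a genetically altered yeast strain, deficient in DNA damage repair, were treated with compound. Their growth was then compared with that of vehicle-treated cultures to give inhibition.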

Measured: growth inhibition

CCOC(=O)CC(=O)c1ccc(C)cc1
inactive: [1] -13.6% | [2] -3.45% | [3] 9.75%

Fc1ccccc1Nc1n[nH]c(=S)s1
inactive: [1] 55.9% | [2] 56.7% | [3] 38.8%

N#C/C(=C1C=C(Br)/C(=N\O)C=C\1Cl)c1ccc(Cl)cc1
inactive: [1] 30.9% | [2] 4.55% | [3] 27.7%

COc1cc(OC)cc(C(=O)Cl)c1
inactive: [1] -24.4% | [2] -40% | [3] -16.1%

COc1cc(-c2cc(=O)c3c(C)cc(O)cc3o2)cc(OC)c1OC
inactive: [1] -2.1% | [2] -9% | [3] 45.6%

COc1ccccc1Oc1ccc(N=Cc2ccc(C)cc2)cc1
inactive: [1] -16.4% | [2] -25.3% | [3] 5.3%

CCN(CC)CCCOC(=O)N(Cc1ccc(Cl)cc1)C1CC1
inactive: [1] 51.2% | [2] 12.8% | [3] 46.6%

C[n+]1ccc(/C=C\c2ccc3c(c2)OCO3)cc1
inactive: [1] -1.4% | [2] -26.9% | [3] 2.6%

C(=NCC1CCC(CN=Cc2ccco2)CC1)c1ccco1 (stereo unspecified)
inactive: [1] -21% | [2] -24.8% | [3] -12.5%

COc1cccc(N2C(=O)CSC2=S)c1
inactive: [1] 32.7% | [2] 7.95% | [3] 46.8%

COc1ccc(C2NC(=O)c3ccccc3N2)c(OC)c1OC (stereo unspecified)
inactive: [1] -8.55% | [2] -20.5% | [3] -16.4%

O=S(=O)(O)c1cccc2cccc(Cl)c12
inactive: [1] 9.7% | [2] -7.4% | [3] 10.9%
